PubChem BioAssay (EPA / NIEHS)
Results filed as inconclusive are left out. Activity calls are given as the source filed them. The calls were made as follows: active = hit-call score of the fitted dose curve at least 0.9, where 1 is the maximum; inconclusive = response in the unintended direction; inactive = score below 0.9.

The molecules below were run against Glucocorticoid receptor (Homo sapiens) (UniProt P04150) (assay: NVS_NR_hGR: NovaScreen (NVS) Nuclear Receptor Binding Assay for human Glucocorticoid Receptor (GR) (AID 2283363);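 as to AC50: activity is loss of specific radioligand binding signal relative to DMSO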).
Sequence of Glucocorticoid receptor (Homo sapiens) (P04150 whole entry, looked up): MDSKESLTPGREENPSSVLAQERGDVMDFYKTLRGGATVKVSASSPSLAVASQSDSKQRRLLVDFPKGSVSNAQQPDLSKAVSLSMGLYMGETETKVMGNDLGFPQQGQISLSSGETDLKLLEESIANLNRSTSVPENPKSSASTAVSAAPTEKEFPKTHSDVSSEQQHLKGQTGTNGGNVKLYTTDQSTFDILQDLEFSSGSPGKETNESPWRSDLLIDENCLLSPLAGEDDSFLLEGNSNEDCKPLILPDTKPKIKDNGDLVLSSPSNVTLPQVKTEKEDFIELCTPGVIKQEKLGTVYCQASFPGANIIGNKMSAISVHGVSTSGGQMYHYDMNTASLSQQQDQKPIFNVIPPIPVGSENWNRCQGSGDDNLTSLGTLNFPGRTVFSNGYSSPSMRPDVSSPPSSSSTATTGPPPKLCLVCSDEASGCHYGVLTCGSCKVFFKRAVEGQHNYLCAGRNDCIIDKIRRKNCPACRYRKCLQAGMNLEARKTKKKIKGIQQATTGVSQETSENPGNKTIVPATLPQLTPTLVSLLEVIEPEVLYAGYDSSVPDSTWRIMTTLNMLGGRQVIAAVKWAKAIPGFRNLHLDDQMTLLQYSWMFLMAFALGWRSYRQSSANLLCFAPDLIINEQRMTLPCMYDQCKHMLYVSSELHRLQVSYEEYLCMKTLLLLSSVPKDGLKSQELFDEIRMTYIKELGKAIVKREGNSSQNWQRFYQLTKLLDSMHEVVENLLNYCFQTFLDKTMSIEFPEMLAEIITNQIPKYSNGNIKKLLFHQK
Outline: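 Cell-free radioligand binding with extracted receptor protein, read by filter-based scintillation counting 16 hours after dosing. Loss of specific signal versus DMSO baseline was scored. Primary screen ran in duplicate at 25 uM; actives were followed up in concentration series.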

Row | SMILES | AC50 | outcome
1 | CCCCCCCCCCCCCCCC[N+](C)(C)CC | 2.81 µM (active) | –
2 | c1ccc2c(c1)ccc1cc3c(ccc4ccccc43)cc12 | – | inactive
3 | O=C(Nc1ccccc1SSc1ccccc1NC(=O)c1ccccc1)c1ccccc1 | 11.3 µM (active) | –

These molecules were tested against human Dopamine Transporter (DAT), SLC6A3 (gene 6531) (UniProt Q01959) (assay: NVS_TR_hDAT: NovaScreen (NVS) Transporter Assay for human Dopamine Transporter (DAT) (AID 2283374);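 also: activity means loss of bound radioligand signal relative to DMSO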).
Sequence of human Dopamine Transporter (DAT), SLC6A3 (gene 6531) (Q01959 whole entry, looked up): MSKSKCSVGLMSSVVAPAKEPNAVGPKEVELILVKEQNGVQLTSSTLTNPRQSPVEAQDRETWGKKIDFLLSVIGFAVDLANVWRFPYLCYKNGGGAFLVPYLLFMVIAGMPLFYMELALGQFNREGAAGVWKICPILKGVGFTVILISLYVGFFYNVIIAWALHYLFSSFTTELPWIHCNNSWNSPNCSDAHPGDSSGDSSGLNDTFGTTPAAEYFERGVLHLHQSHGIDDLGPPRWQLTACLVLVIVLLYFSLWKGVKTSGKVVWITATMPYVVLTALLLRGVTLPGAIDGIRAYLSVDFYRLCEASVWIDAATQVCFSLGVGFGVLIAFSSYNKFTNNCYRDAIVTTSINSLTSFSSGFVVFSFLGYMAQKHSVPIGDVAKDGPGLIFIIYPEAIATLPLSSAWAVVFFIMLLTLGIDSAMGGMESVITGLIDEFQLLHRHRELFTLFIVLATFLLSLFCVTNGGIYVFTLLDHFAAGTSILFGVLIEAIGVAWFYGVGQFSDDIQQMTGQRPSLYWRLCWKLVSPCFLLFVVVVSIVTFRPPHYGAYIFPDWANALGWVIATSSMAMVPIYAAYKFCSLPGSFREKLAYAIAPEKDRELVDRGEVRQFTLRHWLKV
Outline: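 Cell-free radioligand binding to extracted human DAT protein, read 1 h after dosing by filter-based scintillation counting. Loss of specific binding scored against DMSO baseline; primary screen in duplicate at 25 uM, actives then run in concentration series.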

Row | SMILES | AC50 | outcome
4 | c1ccc2c(c1)ccc1ncccc12 | 16.4 µM (active) | –
5 | CC(C)=CC1CC(C)CCO1 (configuration not stated) | – | inactive
6 | CCCCCCCCCCCCCCCC[N+](C)(C)CC | 1.82 µM (active) | –

What follows are molecules tested against human Norepinephrine Transporter (NET), SLC6A2 (gene 6530) (UniProt P23975) (assay: NVS_TR_hNET: NovaScreen (NVS) Transporter Assay for human Norepinephrine Transporter (NET) (AID 2283377);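 also: cell-free membrane protein extracted from CHO cells expressing human NET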).
Sequence of human Norepinephrine Transporter (NET), SLC6A2 (gene 6530) (P23975 whole entry, looked up): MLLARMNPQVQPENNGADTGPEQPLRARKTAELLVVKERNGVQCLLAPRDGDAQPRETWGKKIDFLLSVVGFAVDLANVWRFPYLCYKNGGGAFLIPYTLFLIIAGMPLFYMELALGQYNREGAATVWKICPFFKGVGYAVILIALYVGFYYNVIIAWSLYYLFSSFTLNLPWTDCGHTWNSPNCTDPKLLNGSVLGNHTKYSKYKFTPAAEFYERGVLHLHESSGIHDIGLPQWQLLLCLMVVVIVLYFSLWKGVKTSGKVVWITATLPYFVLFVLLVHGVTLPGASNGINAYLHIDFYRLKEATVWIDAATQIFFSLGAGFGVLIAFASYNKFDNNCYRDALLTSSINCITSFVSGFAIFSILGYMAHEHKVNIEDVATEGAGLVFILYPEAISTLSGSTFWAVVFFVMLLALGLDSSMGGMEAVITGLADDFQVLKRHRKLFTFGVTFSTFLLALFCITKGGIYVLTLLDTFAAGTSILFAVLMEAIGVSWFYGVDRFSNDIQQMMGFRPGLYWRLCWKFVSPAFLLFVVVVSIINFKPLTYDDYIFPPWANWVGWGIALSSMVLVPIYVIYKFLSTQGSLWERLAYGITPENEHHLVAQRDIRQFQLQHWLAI
Outline: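 Radioligand binding to human NET in cell-free CHO-derived protein preparations, read by filter-based scintillation counting 1 hour after dosing. Loss of signal versus DMSO baseline indicated displacement; primary screening in duplicate at 25 uM, actives then titrated.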

Row | SMILES | AC50 | outcome
7 | c1ccc2c(c1)ccc1ncccc12 | 7.22 µM (active) | –
8 | O=[N+]([O-])c1ccc(CO)cc1 | – | inactive
9 | CCCCCCCCCCCCCCCC[N+](C)(C)CC | 2.32 µM (active) | –
10 | COc1ccc2nc(N)sc2c1 | 9.9 µM (active) | –
11 | O=C(Nc1ccccc1SSc1ccccc1NC(=O)c1ccccc1)c1ccccc1 | – | inactive

Each molecule was assayed against mouse Estrogen Receptor alpha (Era), Esr1 (gene 13982) (UniProt P19785) (assay: NVS_NR_mERa: NovaScreen (NVS) Nuclear Receptor Binding Assay for mouse Estrogen Receptor alpha (Era) (AID 2283378);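 also: hit means loss of bound radioligand signal relative to DMSO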).
Sequence of mouse Estrogen Receptor alpha (Era), Esr1 (gene 13982) (P19785 whole entry, looked up): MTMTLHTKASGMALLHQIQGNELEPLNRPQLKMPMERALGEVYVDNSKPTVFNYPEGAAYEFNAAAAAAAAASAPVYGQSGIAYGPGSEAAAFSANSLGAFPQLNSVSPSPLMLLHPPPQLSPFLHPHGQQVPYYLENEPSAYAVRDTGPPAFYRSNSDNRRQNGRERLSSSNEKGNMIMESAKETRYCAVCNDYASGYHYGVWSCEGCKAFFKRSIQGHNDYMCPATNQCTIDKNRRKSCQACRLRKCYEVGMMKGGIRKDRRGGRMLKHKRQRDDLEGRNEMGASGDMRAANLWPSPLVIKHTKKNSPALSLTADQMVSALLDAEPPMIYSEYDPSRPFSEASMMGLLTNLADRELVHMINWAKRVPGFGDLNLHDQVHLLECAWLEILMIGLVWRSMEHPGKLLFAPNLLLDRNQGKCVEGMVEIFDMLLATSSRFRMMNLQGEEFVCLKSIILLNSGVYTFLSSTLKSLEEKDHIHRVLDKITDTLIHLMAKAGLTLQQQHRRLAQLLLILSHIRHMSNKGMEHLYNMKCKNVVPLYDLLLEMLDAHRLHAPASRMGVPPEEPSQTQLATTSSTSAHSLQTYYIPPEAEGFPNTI
Outline: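 Test chemicals competed against a specific radioligand for binding to cell-free mouse Era. Duplicate wells at 25 uM were read 18 hours later by filter-based radiodetection, with loss of signal against DMSO scored as activity.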

Row | SMILES | outcome | AC50
12 | NC(CO)(CO)CO | inactive | –
13 | COc1ccc(-c2coc3cc(O)ccc3c2=O)cc1 | – | 0.143 µM (active)
14 | O=C(O)CCCCCCCCCC(=O)O | inactive | –
15 | Cc1cccc(N(C)C(=S)Oc2ccc3ccccc3c2)c1 | inactive | –
16 | CCC(=O)Oc1ccc(/C(CC)=C(\CC)c2ccc(OC(=O)CC)cc2)cc1 | – | 0.0132 µM (active)
17 | [Cl][Bi]([Cl])([c]1ccccc1)([c]1ccccc1)[c]1ccccc1 | inactive | –
18 | CCC(Cc1ccccc1)(C(=O)c1ccc(N2CCOCC2)cc1)N(C)C (configuration not stated) | inactive | –
19 | CCC(C)OC(=O)c1ccc(O)cc1 (configuration not stated) | – | 4.99 µM (active)
20 | C=C[C@](C)(O)CC[C@@H]1[C@@]2(C)CCCC(C)(C)[C@@H]2CC[C@@]1(C)O | inactive | –
21 | S=C(NC1CCCCC1)NC1CCCCC1 | inactive | –
22 | C=CC(C)(CCC=C(C)C)OC(=O)CC(C)C (configuration not stated) | inactive | –
23 | O=C(O)c1ccccc1Nc1cccc(C(F)(F)F)c1 | inactive | –
24 | CC(C)(C)C(=O)CCc1ccc(Cl)cc1 | inactive | –
25 | CC(C)c1ccc2c(c1)CC[C@H]1[C@](C)(CN)CCC[C@]21C | inactive | –
26 | O=C(c1ccc(O)cc1)c1ccc(O)cc1O | – | 1.29 µM (active)
27 | O=C1CCCCCN1SSN1CCCCCC1=O | inactive | –
28 | O=C1Nc2ccccc2C1(c1ccc(O)cc1)c1ccc(O)cc1 | – | 6.61 µM (active)
29 | COc1ccc(C(Cl)=C(c2ccc(OC)cc2)c2ccc(OC)cc2)cc1 | – | 4.88 µM (active)
30 | CC(C)C1=CC2=CC[C@@H]3[C@](C)(CCC[C@@]3(C)C(=O)O)[C@H]2CC1 | inactive | –
31 | CCOC(=O)N1CCC(=C2c3ccc(Cl)cc3CCc3cccnc32)CC1 | inactive | –
32 | O=CN1CCCCC1 | inactive | –
